The nature of assay [1]: qHTS assay to identify small molecule agonists of the hypoxia (HIF-1) signaling pathway - cell viability counter screen (AID 1224844; calls by dose curve; further: nearly all actives have a fitted effect of over 50% in size). In outline:
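Same wells as the HIF-1 reporter screen; ME-180 cells carrying HRE-bla, 17 hr treatment at 37C; CellTiter-Glo luminescence read after 30 min at room temperature.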

A short description of assay [2]: qHTS assay to identify small molecule agonists of H2AX (AID 1224845; active means well fitted activation curve with a large enough effect in the signal ratio in the repeat runs, not every such curve was filed as active; the % refers to the signal ratio). In short, it runs like this:
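Wild-type CHO-K1 cells plated overnight, then exposed 3 hr at 37C to compounds at 15 concentrations (0.76% DMSO). Lysed, then HTRF anti-pH2AX(S139)-cryptate/anti-H2AX-d2 detection after 24 hr at room temperature; emissions 665 and 620 nm.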
A general note: qHTS replaces the single test concentration by a dilution series.

A short description of assay [3]: qHTS assay to identify small molecule agonists of the hypoxia (HIF-1) signaling pathway (AID 1224846; active means well fitted activation curve with a large enough effect in the signal ratio in the repeat runs, not every such curve was filed as active; the % refers to the signal ratio). In outline:
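In ME-180 cells bearing an HRE-bla construct, 17 h treatment with DMSO-dissolved compounds at 37C was followed by CCF4-AM loading to quantify reporter induction.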

The nature of assay [4]: qHTS assay to identify small molecule agonists of H2AX - cell viability counter screen (AID 1224847; calls by dose curve; further: top concentration of the series differs between compounds; nearly all actives have a fitted effect of over 30% in size). In outline:
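Cells plated first: CHO-K1, 1000 per well in 10% FBS medium, incubated overnight at 37C. Then 15-point compound titration added (final DMSO 0.76%) for 3 hr. Finally CellTiter-Glo added and luminescence read.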

Assay [5] can be described thus: qHTS RealTime-Glo MT Cell Viability Assay in HepG2 cells - 24 hour (AID 1224867). Further: nearly all actives have a fitted effect of over 50% in size. In short, it runs like this:
(§1)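 Cells + NanoLuc/prosubstrate dispensed (600 cells/well) → 5 h at 37 C/5% CO2 → compounds in DMSO transferred → 40 h incubation at 37 C, luminescence read at 0, 8, 16, 24, 32, 40 h.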

The nature of assay [6]: qHTS RealTime-Glo MT Cell Viability Assay in HEK293 cells - 32 hour (AID 1224868). Further: top concentration of the series differs between compounds; nearly all actives have a fitted effect of over 50% in size. In short, it runs like this: (§2)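 Tox21 10K qHTS, HEK293, 600 cells/well, RealTime-Glo reagent co-dispensed with cells; 5 h preincubation, compound by pintool, 37 C, luminescence at 0–40 h.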
Assay [7] in a line: A CellTox Green Cytotoxicity Assay to monitor cytotoxicity in HEK293 cells - 0 hour (AID 1224869). Further: nearly all actives have a fitted effect of over 50% in size. In outline: (§3)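 Homogeneous no-lysis format: HEK293 cell suspension mixed with CellTox Green reagent, seeded, incubated 5 h at 37 C/5% CO2, then dosed by pintool with compound in DMSO.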
The nature of assay [8]: qHTS RealTime-Glo MT Cell Viability Assay in HepG2 cells - 40 hour (AID 1224870). Further: nearly all actives have a fitted effect of over 50% in size. In short, it runs like this: (§4)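 HepG2 cells mixed with RealTime-Glo MT reagents (NanoLuc plus cell-permeant prosubstrate) were seeded at 600 cells/well, incubated 5 h at 37 C/5% CO2, then pinned with compounds in DMSO; nonlytic luminescence tracked viability during 40 h treatment.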
Assay [9] in a line: A CellTox Green Cytotoxicity Assay to monitor cytotoxicity in HEK293 cells - 40 hour (AID 1224871). Further: nearly all actives have a fitted effect of over 45% in size. Further: potency means the concentration at half of the fitted maximal effect. In outline: as §3
The nature of assay [10]: qHTS RealTime-Glo MT Cell Viability Assay in HEK293 cells - 16 hour (AID 1224872). In short, it runs like this:
as §2

A short description of assay [11]: qHTS RealTime-Glo MT Cell Viability Assay in HepG2 cells - 8 hour (AID 1224873). Further: nearly all actives have a fitted effect of over 55% in size. In short, it runs like this: as §4
Assay [12] in a line: A CellTox Green Cytotoxicity Assay to monitor cytotoxicity in HEK293 cells - 24 hour (AID 1224875). Further: nearly all actives have a fitted effect of over 45% in size. In outline: as §3
Assay [13] can be described thus: A CellTox Green Cytotoxicity Assay to monitor cytotoxicity in HepG2 cells - 16 hour (AID 1224876). Further: nearly all actives have a fitted effect of over 45% in size. In outline:
(§5)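 Fluorescent DNA-binding dye, 600 HepG2 cells/well, 5 h preincubation then compound in DMSO; same plates read at 0–40 h, 37 C.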

Assay [14] is described as follows: qHTS RealTime-Glo MT Cell Viability Assay in HepG2 cells - 32 hour (AID 1224877). Further: nearly all actives have a fitted effect of over 55% in size. In short, it runs like this:
as §1

Assay [15] in a line: A CellTox Green Cytotoxicity Assay to monitor cytotoxicity in HepG2 cells - 40 hour (AID 1224879). Further: nearly all actives have a fitted effect of over 40% in size. In outline:
as §5

A short description of assay [16]: qHTS RealTime-Glo MT Cell Viability Assay in HEK293 cells - 40 hour (AID 1224874). Further: nearly all actives have a fitted effect of over 50% in size. The conditions noted are these: RealTime-Glo luminescence; max response: stronger effect = lower value. In outline:
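Measured as luminescence from the same continuously cultured HEK293 wells at successive time points (0, 8, 16, 24, 32, 40 h) after compound addition. Reagent present from seeding; dosing at 5 h; incubation 37 C.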

The nature of assay [17]: A CellTox Green Cytotoxicity Assay to monitor cytotoxicity in HepG2 cells - 24 hour (AID 1224878). Further: nearly all actives have a fitted effect of over 45% in size. In outline: as §5
Assay [18] is described as follows: qHTS assay to identify small molecule antagonists of the estrogen related receptor (ERR) signaling pathway from Tox21 library (AID 1224848). Further: nearly all actives have a fitted effect of over 50% in size. In short, it runs like this: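 Tox21 10K compounds in DMSO tested for ERR pathway antagonism in NTP's ERR cell line; 18 h, 37 C exposure; ONE-Glo luminescence.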
Assay [19] in a line: qHTS assay to identify small molecule agonists of the estrogen related receptor (ERR) signaling pathway from Tox21 library (AID 1224849; calls by dose curve; further: nearly all actives have a fitted effect of over 15% in size). As to conditions: ERR reporter cell line, ONE-Glo luciferase, 18 h; at 92.4 µM (top of the series). In outline:
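Reporter cells (ERR, NTP source) treated with Tox21 10K compounds 18 h, 37 C. Readout: ONE-Glo luminescence, 30 min RT.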

“And” between values parts separate entries of the source, which are not always exact repeats. Equal entries are not always repeated. Values without a mark were called inactive. Results filed as inconclusive are left out. The source made the active and inactive calls. Unless noted, the call rests on the fitted dose curve; in most records, active means well fitted curve in the direction sought with a large enough effect in the repeat runs; inconclusive means weak or mixed curves; inactive means no such curve, though single readings can be large; an effect the other way counts as inactive or inconclusive.
On the % scale 0 is the no-effect control and ±100 the full control effect.

Consider `CN(C)CCC#N`, for which the Potency result in assay [1], in assay [2], in assay [4], in assay [6], in [7] and in assay [9] was “inactive” each time. The Potency entry in [12], in assay [13] and in assay [15] was “inactive” throughout. Moreover, the outcome in assay [3], in assay [5], in assay [8], in [10], in assay [11] and in assay [14] was inactive.

For `N#Cc1ccccn1`, the Potency result in [1], in assay [2], in [6], in [7], in [9] and in assay [12] was “inactive” in each case. The Potency entry in assay [13], in assay [17] and in assay [15] was “inactive” each time. Moreover, the compound was called inactive in assay [3], in assay [5], in [8], in [10], in [11] and in assay [14]. For the same compound, the max response in assay [16] was -0.449% and 4.77%.

For `OC[C@@H](O)[C@H]1O[C@@H]2O[C@H](C(Cl)(Cl)Cl)O[C@@H]2[C@H]1O`, the Potency entry in [1], in assay [2], in assay [18], in [6], in assay [7] and in assay [9] was “inactive” each time. Also, the Potency result in [12], in assay [13] and in [15] was “inactive” in each case. Besides, the compound was called inactive in assay [3], in [5], in [8], in [10], in assay [11] and in [14]. For the same compound, in assay [19], the activity change, positive = activation was 4.33% and 6.3%. Also, the max response in assay [16] is -9.36% and 2.42%.

Regarding `O=S(=O)(O)OOS(=O)(=O)O`, the Potency result in [1], in assay [2], in assay [6], in assay [7], in assay [9] and in assay [12] was “inactive” throughout. Besides, the Potency result in assay [13] and in [15] was “inactive” each time. Further, the outcome in assay [3], in assay [5], in assay [8], in assay [10], in assay [11] and in assay [14] was inactive. Moreover, the max response in assay [16] is 2.97% [middle of 4 runs].

Regarding `Clc1cnc(Oc2ccc(Oc3ncc(Cl)cc3Cl)cc2)c(Cl)c1`, the Potency result in assay [1], in assay [2], in assay [4], in assay [6], in [7] and in [13] was “inactive” each time. Besides, the Potency entry in [17] and in [15] was “inactive” in each case. Besides, the compound was called inactive in assay [5], in [8], in assay [10], in [11] and in assay [14]. For the same compound, the Potency in assay [9] is 24.5 µM (active).

For `CN(C)C(=O)Nc1cccc(C(F)(F)F)c1`, the Potency entry in [1], in [2], in assay [6], in [7], in [9] and in [12] was “inactive” throughout. For the same compound, the Potency entry in assay [13], in assay [17] and in assay [15] was “inactive” throughout. Also, the outcome in assay [3], in [5], in assay [8], in [10], in [11] and in [14] was inactive. In addition, in [16], the max response is -22.8% and -6.94%.

On to `COS(=O)(=O)OC`, for which the Potency result in assay [1], in assay [2], in assay [6], in assay [7], in [9] and in assay [12] was “inactive” each time. Further, the Potency entry in assay [13] and in assay [15] was “inactive” in each case. The result in assay [3], in assay [5], in assay [8], in assay [10], in [11] and in [14] was inactive. Further, the max response in [16] was 1.63% and 22.3%.

For `O=C(O)C(Br)Br`, the Potency result in [1], in [2], in [6], in assay [7], in assay [9] and in assay [12] was “inactive” throughout. The Potency entry in assay [13], in [17] and in assay [15] was “inactive” each time. Also, the result in assay [3], in [5], in [8], in assay [10], in assay [11] and in [14] was inactive.

In the case of `ClC(Cl)c1ccccc1`, the Potency result in assay [1], in assay [2], in assay [18], in assay [6], in [7] and in assay [9] was “inactive” throughout. Besides, the Potency result in [12], in assay [13] and in [15] was “inactive” in each case. The result in [3], in assay [5], in assay [8], in assay [10], in assay [11] and in assay [14] was inactive. The activity change, positive = activation in assay [19] was 8.64% and 1.48%.

As to `O=C(O)C1C(C(=O)O)C2(Cl)C(Cl)=C(Cl)C1(Cl)C2(Cl)Cl` (configuration not stated), the Potency result in assay [1], in [2], in [4], in assay [6], in [7] and in [9] was “inactive” each time. Also, the Potency entry in assay [12], in assay [13], in assay [17] and in assay [15] was “inactive” each time. For the same compound, the result in [5], in assay [8], in assay [10], in assay [11] and in [14] was inactive.

For the compound `CCOC(=O)CC(SP(=O)(OC)OC)C(=O)OCC` (configuration not stated), the Potency result in assay [1], in [2], in [6], in assay [7], in [9] and in assay [12] was “inactive” each time. Further, the Potency result in assay [13] and in assay [15] was “inactive” each time. The compound was called inactive in assay [3], in [5], in [8], in assay [10], in assay [11] and in assay [14]. The max response in assay [16] was 11.3% and 26.8%.

As for `Nc1cc(Cl)cc(Cl)c1`, the Potency result in assay [1], in assay [2], in assay [6], in assay [7], in [9] and in assay [12] was “inactive” each time. In addition, the Potency entry in [13], in [17] and in assay [15] was “inactive” throughout. The call in assay [3], in assay [5], in assay [8], in [10], in [11] and in assay [14] was inactive.

As for `Cc1cccc(N)c1`, the Potency result in assay [1], in assay [2], in assay [18], in assay [6], in assay [7] and in assay [9] was “inactive” in each case. Further, the Potency entry in assay [12], in assay [13], in assay [17] and in assay [15] was “inactive” in each case. The activity change, positive = activation in assay [19] was 7.86% and 1.47% and 12%. Besides, the result in [5], in assay [8], in assay [10], in assay [11] and in assay [14] was inactive. In addition, the max response in assay [16] is 6.61% and 3.01%.

In the case of `Cc1cc(Cl)ccc1OC(C)C(=O)O` (configuration not stated), the Potency entry in [1], in assay [2], in [4], in assay [6], in assay [7] and in assay [9] was “inactive” throughout. For the same compound, the Potency result in [12], in [13], in assay [17] and in assay [15] was “inactive” in each case. Besides, the compound was called inactive in assay [3], in assay [5], in assay [8], in assay [10], in [11] and in assay [14].

Source of the values: PubChem BioAssay (Tox21).
